From PubChem BioAssay
ALOX12 inh – inhibitors of human 12S-lipoxygenase ALOX12; actives 1.1% (n = 580,000); Potency, µM (top dose mostly 108 µM), for inactives: at the highest dose activity change, negative = inhibition, actives largely listed as inhibitors; P18054; purified 12hLO, xylenol orange hydroperoxide absorbance; AID 1671190; note: potency is the fitted concentration of half-maximal effect; % is set by controls: 0 for no effect and ±100 for the full control effect
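Purified human 12hLO at 150 nM in 25 mM Hepes, 0.01% Triton X-100, pH 7.0, preincubated 15 min at room temperature with compound. Reaction started with 40 uM arachidonic acid, 30 min at room temperature. Hydroperoxide measured by Fe-xylenol orange, 573/405 nm absorbance ratio.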
ASM inhibitor – human S-ASM enzyme inhibition. P17405. placental ASM, HMU-PC fluorogenic substrate, 60 min. Potency, µM (doses to about 57.5 µM), without a hit: top-dose activity change, negative = inhibition, most hits filed as inhibitors. actives 0.006% (n = 340,000); note: potency is the fitted concentration of half-maximal effect
Target sequence (P17405 47-631 limits assumed): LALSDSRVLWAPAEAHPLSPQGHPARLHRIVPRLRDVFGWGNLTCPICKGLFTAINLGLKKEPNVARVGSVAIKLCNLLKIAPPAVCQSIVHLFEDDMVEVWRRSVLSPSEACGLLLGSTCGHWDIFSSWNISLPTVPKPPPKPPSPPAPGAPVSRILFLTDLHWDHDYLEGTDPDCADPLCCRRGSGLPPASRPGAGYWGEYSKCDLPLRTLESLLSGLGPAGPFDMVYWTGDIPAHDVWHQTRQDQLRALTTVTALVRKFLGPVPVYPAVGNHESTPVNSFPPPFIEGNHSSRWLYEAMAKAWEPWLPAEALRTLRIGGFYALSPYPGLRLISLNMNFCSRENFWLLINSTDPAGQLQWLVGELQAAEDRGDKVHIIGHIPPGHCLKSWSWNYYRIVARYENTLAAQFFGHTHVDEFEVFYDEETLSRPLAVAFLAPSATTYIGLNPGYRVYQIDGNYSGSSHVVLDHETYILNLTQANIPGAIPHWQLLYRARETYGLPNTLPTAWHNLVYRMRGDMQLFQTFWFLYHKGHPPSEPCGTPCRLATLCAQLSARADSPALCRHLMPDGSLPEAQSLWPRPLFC
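Fluorescence read-out (Ex 386 nm, Em 447 nm) after stopping the reaction at pH 10. Enzyme: ASM from human placenta; substrate HMU-PC0, 9 uM final; 60 min, 37 °C. Compound preincubation 10 min, ambient temperature.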
p53 reactivation – re-activators of mutant p53. H1299 p53-A138V BP100-luciferase reporter, luminescence, 24 h. AID 504706. actives 0.063% (n = 320,000). Potency, µM (series often up to 92.2 µM), for inactives: at the top dose activity change, positive = activation, hits mostly activators; note: potency is the fitted concentration of half-maximal effect; % of control where 0% means no effect; nearly all actives have a fitted effect of over 45% in size
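p53-null H1299 cells stably carrying temperature-sensitive p53-A138V and a BP100-luciferase reporter were pinned with compounds (4-point, 1:5 series) and held 24 hrs at 37 deg C. Luminescence was read 10 min after detection reagent.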
PINK1 expr mod – changes PINK1 expression; PINK1 immunofluorescence, high-content cytometry, 24 h; Potency, µM (titrated, usually from 76.6 µM), inactives show top-dose activation (PINK1 increase), actives largely listed as activators; actives 0.2% (n = 410,000); active = well fitted activation curve with a large enough effect; inconclusive = small, poorly fitted or top-dose-only effect; cell line not stated here; note: potency is the fitted concentration of half-maximal effect; % of control where 0% means no effect; nearly all actives have a fitted effect of over 65% in size
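A stable cell line was treated with compounds at 5 concentrations for 24 hours, with CCCP as control. PINK1 levels and mitochondrial localization were measured by immunofluorescence with mitochondrial, cell and nuclear markers after fixation, read by laser-scanning cytometry.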
CCT chaperon mod – changes cytosolic chaperonin activity. purified chaperonin ATPase assay, HTRF ADP detection, 30 min. activity change, % (no concentration beside the values), hits read low. actives 0.3% (n = 360,000). AID 651819; in the data active = activity change below about -30%; note: % is set by controls: 0 for no effect and ±100 for the full control effect
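TRiC at 40 or 20 nM final (batch-dependent) in 30 mM Tris pH 7.4, 100 mM KCl, 5 mM MgCl2, 1 mM DTT, with compound at single 76 uM and 10 uM ATP, 30 min at 37 deg C. ADP detected by HTRF Transcreener, 665/615 ratio.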
Mm-Cpn inhibitor – M. maripaludis TRiC chaperonin inhibition; actives 0.031% (n = 330,000); Potency, µM (doses to about 76.9 µM), for the others: at the top dose activity, negative = inhibition, hits mostly inhibitors; AID 504842; purified Mm-Cpn ATPase, ADP Transcreener TR-FRET; note: potency is the fitted concentration of half-maximal effect; % is set by controls: 0 for no effect and ±100 for the full control effect; nearly all actives have a fitted effect of over 80% in size
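Reaction buffer contained 30 mM Tris pH 7.4, 100 mM KCl, 5 mM MgCl2 and 1 mM DTT. Mm-CPN (25 nM final) hydrolysed 10 uM ATP over 30 min at 37°C; ADP was read by HTRF.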
* marks the source's active call; other numbers are inactive results; u = inconclusive; x = no result shown; ! = not confirmed by another sample; [ ] = dose if it differs, or a comment. Shown are actives, neighbours in structure and some others; about 1.4% of the full set was active somewhere. Unless noted, calls come from the whole dose curve; as a rule, active = well fitted curve in the direction sought with a large enough effect; inconclusive = small, poorly fitted or top-dose-only effect, or another doubt; inactive = no such curve, though single readings can be large; an effect the other way counts as inactive or inconclusive.

SMILES	ALOX12 inh	ASM inhibitor	p53 reactivation	PINK1 expr mod	CCT chaperon mod	Mm-Cpn inhibitor
CC(C)(C)Cc1nnc(NC(=O)c2ccco2)s1	-8.8%	3.4%	x	0.9%	-75.7*	-0.9%
N=c1nc2n(cc1F)C1OC(CO)C(O)C1O2 (configuration not stated)	-15.7%	0.6%	x	-5.4%	-48.0*	x
N#C/C(=C/c1ccc(N2CCOCC2)o1)c1ccc(Br)cc1	5.62µM*	u	-9.2%	u	-8.2	0.2%
O=C(NCCCN1CCOCC1)c1ccc(S(=O)(=O)Nc2cccc(C(F)(F)F)c2)cc1	6.4%	0.2%	1.3%	2.6%	-36.9*	-0.3%
O=C(Nc1ccc(N2CCOCC2)c2nonc12)C1CCCC1	-11.5%	-5.5%	20.9%	0.2%	-1.0	-1.8%
O=C(CCc1nc(Cc2ccccc2)no1)N1CCSCC1	7.0%	x	x	x	x	x
CCc1cccc2c(C(=O)C(=O)Nc3cccc(Cl)c3)c[nH]c12	-2.8%	x	x	x	x	x
CNC(=O)NC(=O)CCN(Cc1ccc(C#N)cc1)C(C)C	-30.6%	x	x	x	x	x
CNCc1cccn1C	0.517µM*	x	x	x	x	x
N#C/C(=C\c1ccc(N2CCOCC2)cc1)c1ccccc1	2.7%	-1.9%	u	-0.5%	0.9	0.1%
CCc1nc(N2CCC(C)CC2)c2oc3ccccc3c2n1	11.2µM*	-7.9%	u	u	-0.7	-1.0%
COc1ccccc1-c1ccc2ncnc(N(C)Cc3ccco3)c2c1	u	x	x	1.6%	x	x
COc1ccc([C@H]2Cc3cc(O)cc(O)c3C(=O)O2)cc1O	22.4µM*	2.4%	9.3%	2.2%	2.0	-0.2%
O=C(NCCNCc1ccccc1)c1ccco1	28.2µM*	12.3%	x	-0.5%	0.5	x
CC1CC(C)(C)NC(=S)N1CCC(=O)N1CCc2ccccc2C1 (configuration not stated)	39.8µM*	3.0%	-8.1%	0.6%	0.6	-0.5%
COc1ccc(Cc2nnc(NC(=O)CSc3ccccc3)s2)cc1	u	-1.1%	6.5%	x	-0.6	-0.4%
Cc1cnc(CCNC(=O)c2ccc(C#N)cc2)n1C1CCCC1	-12.9%	x	x	x	x	x
CC(C)C(OC(=O)Cc1c[nH]c2ccccc12)C(=O)NC(N)=O (configuration not stated)	8.1%	x	x	x	x	x
COC1CN(c2cccc(F)c2)C12CCN(C(=O)C1CCCCC1)CC2 (configuration not stated)	24.1%	x	x	x	x	x
O=C(NCC(=O)N1CCCC1)c1ccc(Br)o1	-10.1%	-0.5%	13.6%	2.0%	0.7	-0.5%
COc1ccc2c(c1)CCCC(Br)C2=O (configuration not stated)	39.8µM*	2.1%	x	1.7%	1.0	x
Fc1ccccc1-c1nnc(SCCc2ccncc2)n1C1CC1	6.4%	x	x	x	x	x
CCCS(=O)(=O)NCc1nnnn1-c1ccccc1	15.3%	x	x	x	x	x
CN(C)CCCN=c1c2ccccc2n(C)c2[nH]c(=O)n(C)c(=O)c12	21.7µM*	x	x	x	x	x
O=C(COCc1cc(-c2cccs2)on1)NCCN1CCCCCC1	-24.5%	x	x	x	x	x
SMILES	ALOX12 inh	ASM inhibitor	p53 reactivation	PINK1 expr mod	CCT chaperon mod	Mm-Cpn inhibitor
O=C(Cn1ccc2cc(S(=O)(=O)N3CCCCC3)ccc21)N1CCOCC1	-2.0%	x	x	x	x	x
O=c1[nH]c(C2CCCN(Cc3cccc(-c4ccsc4)c3)C2)nc2ccc(F)cc12 (configuration not stated)	25.1µM*!	x	x	x	x	x
COc1cccc(C2c3cc4c(cc3OC(N3CCOCC3)C2C)OCO4)c1O (configuration not stated)	31.6µM*	-1.6%	x	3.9%	0.9	x
O=C(Nc1ccc(-c2ccc(Cl)cc2)cc1)c1ccncc1	7.08µM*	x	x	x	x	x
Cc1ccc(N/N=C/c2cccnc2)cc1	39.8µM*	-3.8%	17.1%	6.7%	-5.9	-3.4%
CCOC(=O)Cn1nnnc1CN(Cc1cccs1)Cc1cc2cc(C)ccc2[nH]c1=O	-29.9%	-3.7%	-6.7%	-5.3%[38.3 µM]	-30.9*	0.1%
O=C(CSc1ccc([N+](=O)[O-])cc1)Nc1cccc(S(=O)(=O)Nc2ccccc2F)c1	39.8µM*	-4.2%	-1.6%	1.2%	-3.1	u
COC(=O)C1=C(C(=O)OC)C(c2ccccc2O)c2sc(=O)[nH]c2S1 (configuration not stated)	44.7µM*	38.0%	-0.3%	0.5%	-3.1	-20.1%
COc1ccc(CN2CCN(Cc3ccc(C(F)(F)F)cc3)CC2)cc1	u	5.5%	x	5.2%	-2.5	0.6%
COc1ccc2c(c1OC)C(=O)N(c1ccc(F)cc1)C2	0.0%	4.7%	u	0.0%	-40.5*	-0.4%
O=C(/C=C/c1ccco1)c1ccccc1	15.8µM*	x	x	x	x	x
CCc1nc(NCc2ccc3c(c2)OCO3)c2oc3ccccc3c2n1	u	u	11.8%	-3.0%	1.0	0.4%
Clc1ccc(-c2nnc(COc3nncc4ccccc34)o2)cc1	65.3%	x	x	x	x	x
Cc1ccc(OCc2nnc(NC(=O)c3ccco3)s2)cc1	6.5%	-1.4%	4.7%	-1.1%	-4.1	2.3%
CCCCCCSc1cccc(-c2nc3ccc(C)cn3c2NCc2ccccc2)c1	u	257.8%	2.2%	25.1µM*	-1.8	-3.4%
COc1cccc(/C=C2\Oc3cc(OS(=O)(=O)c4ccccc4)ccc3C2=O)c1OC	-25.1%	x	x	x	x	x
COc1ccc(NS(=O)(=O)c2cc3[nH]c(=O)c(=O)[nH]c3cc2C)cc1	-8.5%	x	x	x	x	x
Nc1cccc(OCC2CCCO2)c1 (configuration not stated)	7.08µM*	x	x	x	x	x
Cn1cc(C(C(=O)O)N2CCN(c3ncc(Br)cn3)CC2)c2cc(C(=O)O)ccc21 (configuration not stated)	62.7%	x	x	x	x	x
CCCc1noc(-c2ccn3c(CNC(=O)c4ccc(F)c(Cl)c4)nnc3c2)n1	50.1µM*	x	x	x	x	x
N#Cc1c(-c2ccco2)c2c([nH]c1=S)CCCC2	31.6µM*	-0.6%	-2.1%	-1.8%	-3.9	-0.1%
O=C(/C=C/c1ccccc1)NC(NC(=S)Nc1ccc(Cl)cc1Cl)C(Cl)(Cl)Cl (configuration not stated)	x	x	19.9%	10µM*	-0.6	0.8%
CCOC(=O)c1ccc(N2NC(=O)/C(=C/c3ccc(OC(=O)c4ccco4)c(OC)c3)C2=O)cc1	22.4µM*	x	-2.8%	x	x	0.9%
CC(=O)OC(CC(=O)O)C[N+](C)(C)C (configuration not stated)	-2.8%	-2.8%	1.1%	2.5%	-4.9	1.2%
